KB-V1 cytotox – KB-V1 MDR subline cytotoxicity. Potency, µM (top dose mostly 46.1 µM), actives largely listed as cytotoxic. KB-V1 MDR cells viability, CellTiter-Glo, 72 h. hit rate 3.4% among 400,000; also: nearly all actives have a fitted effect of over 60% in size
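KB-V1 cells (P-gp-expressing MDR subline of KB-3-1) in phenol-red-free DMEM with 10% FBS were exposed to library compounds over a concentration series for 72 h at 37 degrees C. Viability read by CellTiter-Glo luminescence; concentration-effect curves fitted after normalization.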
KB-3-1 cytotox – KB-3-1 parental cell cytotoxicity; AID 1347075; Potency, µM (series often up to 46.1 µM), actives largely listed as cytotoxic; hit rate 1.4% among 400,000; KB-3-1 viability, CellTiter-Glo ATP luminescence, 72 h; also: nearly all actives have a fitted effect of over 60% in size
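Parental KB-3-1 viability, qHTS format: 72 h compound exposure, 37 °C; CellTiter-Glo; media-only wells and DMSO plates as controls; concentration-effect fits on corrected data.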
HT1080 IDH1KD tx – HT-1080 IDH1 knockdown cell toxicity (counter line) | HT-1080 IDH1 knockdown viability, ATP luminescence, 48 h | Potency, µM (titrated, usually from 46.1 µM), inactives show at the top dose activity, negative = toxicity, most hits filed as cytotoxic | hit rate 2% among 360,000;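 also: 0% = DMSO wells and -100% = cell-free medium wells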
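After a 2 h attachment period, IDH1KD HT-1080 cells took pin-transferred compound for 48 h at 37 °C; ATP-based luminescence after 10 min room-temperature reagent incubation reported viability.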
TDP1 cell noCPT – qHTS for Inhibitors of human tyrosyl-DNA phosphodiesterase 1 (TDP1): qHTS in cells in absence of CPT | hit rate 15% among 420,000 | Potency, µM (titrated, usually from 46.2 µM), inactives show at the highest dose activity change, negative = growth inhibition, actives largely listed as inhibitors | AID 686978, 2013 | DT40 Tdp1-/- hTDP1 cells, no CPT, ATP luminescence, 48 h; also: nearly all actives have a fitted effect of over 55% in size
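Readout: luminescence from CellTiter-Glo after 30 min in the dark at RT. Cells: DT40 Tdp1-/- with stable hTDP1, 400/well. Exposure: compounds alone, ≥48 hr, 37 °C.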
DT40 TDP1 CPT – DT40-hTDP1 cell growth loss with CPT. chicken DT40 Tdp1-/-;hTDP1 cells + 20 nM CPT, ATP luminescence, 48 h. Potency, µM (highest dose often 46.2 µM), without a hit: at the top dose activity change, negative = growth inhibition, hits mostly inhibitors. hit rate 12% among 420,000; also: nearly all actives have a fitted effect of over 55% in size
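Chicken DT40 Tdp1-/- cells stably complemented with human TDP1 were seeded at 400 cells/well in medium containing 20 nM camptothecin, exposed to pin-transferred compounds, and grown at 37 °C for at least 48 hr. Viability was read as ATP luminescence.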
HT1080-NT tox – kills 2HG-producing HT-1080-NT fibrosarcoma cells | HT-1080-NT fibrosarcoma viability, CellTiter-Glo ATP luminescence, 48 h | Potency, µM (titrated, usually from 46.1 µM), for the others: at the highest dose activity, negative = less viability, most hits filed as cytotoxic | hit rate 1.6% among 360,000 | AID 686970;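 also: NT is the 2HG producing partner of a matched IDH1 knockdown line; 0% = DMSO-treated cells and -100% = media-only wells without cells; nearly all actives have a fitted effect of over 55% in size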
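Compounds were tested in concentration-response format on HT-1080-NT cells for 48 hours at 37 degrees C. Cell viability came from CellTiter-Glo luminescence; curves were classified by r2, response magnitude and activity.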
An asterisk follows results filed as active; i = inactive; ? = inconclusive; · = no result given; [ ] = remark or other dose. An excerpt weighted towards active compounds, which were near 19% of everything screened. Calls follow the shape of the dose curve; as a rule, active = well fitted curve in the direction sought with a large enough effect; inconclusive = small, poorly fitted or top-dose-only effect, or another doubt; inactive = no such curve, though single readings can be large; an effect the other way counts as inactive or inconclusive. Unless noted, % is scaled to controls: 0 for no effect and ±100 for the full control effect; potency is read from the fitted curve at half-maximal effect.

SMILES	KB-V1 cytotox	KB-3-1 cytotox	HT1080 IDH1KD tx	TDP1 cell noCPT	DT40 TDP1 CPT	HT1080-NT tox
CC(C)(C)C(=O)CSc1nc2ccsc2c(=O)n1Cc1ccccc1Cl	·	·	·	15µM*	21µM*	·
Cc1ccc(N(C)S(=O)(=O)c2csc(C(N)=O)c2)cc1C	i	i	0%	-13%	-22%	0%
Cn1cccc1C(=O)N1CCC2(CC1)CN(c1ccncc1)C2	·	·	·	?	-21%	·
Cc1nnc(SCC(=O)Nc2ccc3c(c2)OCCO3)n1N	i	i	8%	-7%	-2%	5%
CCOc1ccc(NC(=O)CN(C)C(=O)c2ccccc2Cc2ccccc2)cc1OCC	?	i	-13%	9.2µM*	15µM*	7%[9.24 µM]
COc1cccc(C(c2sc3nc(-c4ccco4)nn3c2O)N2CCC(O)CC2)c1 (stereo unspecified)	i	i	·	-19%	25%	·
C=CCC1(CC=C)CCCN1C(=O)c1cc(COc2ccc(F)c(F)c2)on1	i	i	-24%	?	18µM*	-5%
COc1ccc(C2=Nc3ccccc3NC(c3cccs3)=N2)cc1	i	i	·	?	?	·
Cc1cc(C)c(NC(=O)C2C(=O)Nc3ccccc3C(=O)N2C(C)(C)C)c(C)c1 (stereo unspecified)	i	i	10%	0%	5%	20%
CCc1nn(CC(=O)N2CCN(c3cccc(C)c3)C(C)C2)c(=O)c2cc3sccc3n12 (stereo unspecified)	·	·	·	23µM*	21µM*	·
COc1ccc2[nH]c(=O)c(CN(Cc3ccccc3)Cc3nnnn3CC3CCCO3)cc2c1 (stereo unspecified)	i	i	-15%	?	?	-23%
COc1cccc(CN2CCN(c3nc4nonc4nc3NC3CC3)CC2)c1	?	i	-4%	?	2%	0%
O=C(Nc1ccc(S(=O)(=O)N2CCCC2)cc1)c1ccc(OCC2CCCO2)cc1 (stereo unspecified)	?	21µM*	?	-14%	-13%	?
O=C(NC1CCCc2ccccc21)C1CCN(S(=O)(=O)c2ccccc2)CC1 (stereo unspecified)	?	i	11%	?	?	20%
CC1(C(=O)NCc2cccs2)CCN1C(=O)Cc1cccc2ccccc12 (stereo unspecified)	i	i	0%	16µM*	29µM*	-4%
COc1ccccc1N1CCN(C2CCCN(C(=O)CCc3cnn(C)c3)C2)CC1 (stereo unspecified)	i	i	1%	25%	-9%	5%
Cc1ccc(C)c(NC(=O)NCc2ccc3c(c2)CCN3C(=O)c2ccccc2)c1	i	i	·	?	21µM*	·
Cc1ccc(Cl)cc1NC(=O)/C(C#N)=C/c1c(C)n(Cc2ccccc2)c2ccccc12	i	i	·	?	?	·
Cn1c(N2CCOCC2)nc2c1c(=O)n(Cc1ccc(Cl)cc1)c(=O)n2C	23µM*	i	3%	?	?	4%
CCCc1cc(=O)oc2c(CNc3ccc(OCC)cc3)c(O)ccc12	i	i	6%	?	12µM*	14%
CCCCN1C(=O)CC2CCOC21C (stereo unspecified)	i	i	6%	-14%	2%	4%
Cc1cccc(NC(=O)CSc2nc(C)c(CC(=O)c3ccc(Br)cc3)c(C)c2C#N)c1C	?	?	?	15µM*	13µM*	-13%
